Experimental data published in PubChem BioAssay.
Activity calls are given as the source filed them.

Columns and labels:
[1] = tested on: Plasmodium falciparum Sir2 (PF13_0152, Sir2A); test: pfSir2 binders on small-molecule microarrays, primary screen, biochemical, small-molecule microarray, 635 nm fluorescence (AID 1098); conditions: small-molecule microarray binding, fluorescence 635 nm; higher = more signal;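 further: score merges spot fluorescence intensity with its signal-to-noise ratio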
[2] = small-molecule microarray binders of probe aDKK1, primary screen, biochemical, biotinylated probe, 635/667 nm fluorescence (AID 1099); conditions: higher = more signal;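 further: score merges 667nm spot fluorescence with signal to noise across triplicate slides; reference of the scale not given here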
[3] = small-molecule microarray binders of probe aCHRDL2, primary screen, biochemical, biotinylated probe, 635/667 nm fluorescence (AID 1100); conditions: higher = more signal
[4] = splicing luciferase reporter signal modulators, primary screen, spliceosome inhibition project, cell-based, HEK293, splice +/- reporter (AID 1101); conditions: luminescence, 24 h, higher = more signal, called active from +8 up or from −8 down;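 further: HEK293 cells carrying a splicing-competent luciferase reporter gene; test concentration not given here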
[5] = target: Fibroblast growth factor 10 (Homo sapiens) (UniProt O15520); test: FGF10 binders on small-molecule microarrays, primary screen, biochemical, small-molecule microarray, 635 nm fluorescence (AID 1102); conditions: FGF10 binding, fluorescence 635 nm, higher = more signal
Fibroblast growth factor 10 (Homo sapiens), sequence (O15520 whole entry, looked up): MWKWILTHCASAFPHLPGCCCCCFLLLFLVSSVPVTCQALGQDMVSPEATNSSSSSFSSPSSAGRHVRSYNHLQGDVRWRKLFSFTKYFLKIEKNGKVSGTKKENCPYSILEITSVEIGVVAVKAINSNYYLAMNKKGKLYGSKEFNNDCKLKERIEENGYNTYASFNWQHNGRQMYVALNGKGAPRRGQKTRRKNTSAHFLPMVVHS

[6] = tested on: glycogen synthase kinase-3 (GSK3A per assay name; protocol says GSK3B); test: GSK3 binders on small-molecule microarrays, primary screen, biochemical, small-molecule microarray, 635 nm fluorescence, GSK3A (AID 1103); conditions: small-molecule microarray binding, fluorescence 635 nm; higher = more signal; further: the record names both GSK3A and GSK3B
[7] = target: Epidermal growth factor receptor (Homo sapiens) (UniProt P00533); test: EGFR binders on small-molecule microarrays, primary screen, biochemical, small-molecule microarray, 635 nm fluorescence (AID 1104); conditions: EGFR binding, higher = more signal;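 further: score merges 667 nm emission intensity with spot signal to noise over triplicate slides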
Epidermal growth factor receptor (Homo sapiens), sequence (P00533 whole entry, looked up): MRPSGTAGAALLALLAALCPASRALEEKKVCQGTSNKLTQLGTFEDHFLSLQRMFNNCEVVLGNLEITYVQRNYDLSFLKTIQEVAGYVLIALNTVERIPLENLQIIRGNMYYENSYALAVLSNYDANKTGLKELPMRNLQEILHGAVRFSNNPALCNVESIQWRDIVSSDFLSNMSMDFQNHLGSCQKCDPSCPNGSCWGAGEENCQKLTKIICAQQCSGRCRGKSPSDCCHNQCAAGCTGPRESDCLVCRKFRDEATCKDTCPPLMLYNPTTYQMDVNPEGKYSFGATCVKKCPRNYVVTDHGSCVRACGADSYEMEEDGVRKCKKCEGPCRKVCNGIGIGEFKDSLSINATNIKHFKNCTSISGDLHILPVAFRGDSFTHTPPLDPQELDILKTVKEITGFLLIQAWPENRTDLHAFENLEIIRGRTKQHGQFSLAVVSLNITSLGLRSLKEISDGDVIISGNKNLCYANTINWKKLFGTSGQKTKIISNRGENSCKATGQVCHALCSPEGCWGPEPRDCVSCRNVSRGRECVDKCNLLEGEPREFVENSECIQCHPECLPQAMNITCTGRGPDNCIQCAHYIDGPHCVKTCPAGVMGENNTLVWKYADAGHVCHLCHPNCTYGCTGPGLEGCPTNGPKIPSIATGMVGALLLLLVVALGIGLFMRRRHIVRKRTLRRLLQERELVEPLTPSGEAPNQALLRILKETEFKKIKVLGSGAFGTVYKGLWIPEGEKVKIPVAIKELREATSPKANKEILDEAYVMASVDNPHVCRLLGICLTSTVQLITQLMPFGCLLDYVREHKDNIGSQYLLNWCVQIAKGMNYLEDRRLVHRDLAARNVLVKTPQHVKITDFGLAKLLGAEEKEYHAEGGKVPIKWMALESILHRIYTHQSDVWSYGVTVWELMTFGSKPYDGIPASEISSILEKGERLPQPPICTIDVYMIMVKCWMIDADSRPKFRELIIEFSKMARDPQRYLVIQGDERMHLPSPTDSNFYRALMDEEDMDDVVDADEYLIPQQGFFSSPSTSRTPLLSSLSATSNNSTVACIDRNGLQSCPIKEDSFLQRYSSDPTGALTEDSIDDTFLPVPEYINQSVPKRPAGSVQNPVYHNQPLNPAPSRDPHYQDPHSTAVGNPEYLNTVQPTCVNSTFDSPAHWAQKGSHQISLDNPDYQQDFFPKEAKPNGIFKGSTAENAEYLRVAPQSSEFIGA

[8] = target: Follistatin-related protein 3 (Homo sapiens) (UniProt O95633); test: FSTL3 binders on small-molecule microarrays, primary screen, biochemical, small-molecule microarray, 635 nm fluorescence (AID 1105); conditions: FSTL3 binding, higher = more signal;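 further: score merges emission near 667 nm and signal to noise per printed spot across three slides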
Follistatin-related protein 3 (Homo sapiens), sequence (O95633 whole entry, looked up): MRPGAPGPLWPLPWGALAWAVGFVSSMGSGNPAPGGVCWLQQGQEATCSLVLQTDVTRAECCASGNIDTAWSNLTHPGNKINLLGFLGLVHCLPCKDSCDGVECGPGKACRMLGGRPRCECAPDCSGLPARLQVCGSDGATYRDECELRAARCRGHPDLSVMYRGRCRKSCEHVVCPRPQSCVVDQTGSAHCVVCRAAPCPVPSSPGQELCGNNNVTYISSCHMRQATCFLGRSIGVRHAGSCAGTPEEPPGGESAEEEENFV

[9] = target: Dickkopf-related protein 1 (Homo sapiens) (UniProt O94907); test: DKK1 binders on small-molecule microarrays, primary screen, biochemical, small-molecule microarray, 635 nm fluorescence scan (AID 1106); conditions: DKK1 binding, higher = more signal;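 further: score merges emission near 667 nm with signal to noise over three replicate slides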
Dickkopf-related protein 1 (Homo sapiens), sequence (O94907 whole entry, looked up): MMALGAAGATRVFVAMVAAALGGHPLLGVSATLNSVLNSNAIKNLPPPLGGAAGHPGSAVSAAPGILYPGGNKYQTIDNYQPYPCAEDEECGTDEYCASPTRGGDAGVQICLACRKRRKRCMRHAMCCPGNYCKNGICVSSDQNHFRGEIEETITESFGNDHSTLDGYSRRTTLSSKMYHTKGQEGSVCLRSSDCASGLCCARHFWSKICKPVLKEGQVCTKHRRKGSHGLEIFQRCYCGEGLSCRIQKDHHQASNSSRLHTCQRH

[10] = tested on: Inhibin beta A chain (activin A); test: INHBA (activin A) binders on microarrays, primary screen, biochemical, small-molecule microarray, 635 nm fluorescence scan (AID 1107); conditions: small-molecule microarray binding, higher = more signal;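 further: mouse activin A protein probed at 4.33 µg/mL on printed slides; score merges bound-protein fluorescence near 667 nm with spot signal-to-noise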

| Compound | composite z-score [1] | composite z-score [2] | composite z-score [3] | z-score [4] | composite z-score [5] | composite z-score [6] | composite z-score [7] | composite z-score [8] | composite z-score [9] | composite z-score [10] |
| --- | --- | --- | --- | --- | --- | --- | --- | --- | --- | --- |
| C=CCC(OC(C)=O)[C@@H]1[C@@H](N(Cc2ccc(-c3ccccc3)cc2)C(=O)Cc2ccc(OC)cc2)c2cc(OCCCO)ccc2N1C(=O)c1ccc2ccccc2c1 (stereo not given in full) | 0.0435 | 0.0361 | -0.002 | -0.147 (inactive) | -0.0566 | -0.0533 | -0.0792 | 0.538 | -0.0863 | 1.17 |
| CC(=O)NCCCC[C@@H]1NC(=O)[C@H]2C[C@@H](C(=O)NCCCCCN)[C@@H](c3ccc(O)cc3)N2C1=O | 0.863 | 0.316 | 0.17 | 0.0809 (inactive) | 0.544 | 1.29 | 0.511 | 0.777 | 1.02 | 0.792 |
| C=CC[C@@]1(C(=O)NCCCOC)N=C(c2ccc(OCCCO)cc2)O[C@@H]1c1ccccc1CN=[N+]=[N-] | 1.5 | 0.739 | 0.772 | -0.226 (inactive) | 1.38 | 1.31 | 0.0652 | 1.2 | -0.0117 | 1.14 |
| COC(=O)[C@@]1(Cc2ccc(F)cc2)[C@H]2c3cc(C(=O)N4CCCC4)n(C[C@H](O)CO)c3C[C@H]2CN1C(=O)c1ccccc1 | 0.543 | 1.48 | 0.609 | 0.749 (inactive) | 0.0396 | 0.094 | -0.0057 | 0.111 | 0.145 | 0.549 |
| CN1C(=O)C2C=CC(C(O)c3ccc([N+](=O)[O-])cc3)N(Nc3ccccc3)C2C1=O (stereo not given) | 1.25 | 0.279 | 0.998 | 0.293 (inactive) | 0.898 | 0.895 | 0.0754 | 1.01 | -0.157 | 0.905 |
| CC(C)c1ccc(NN2C(C(O)C3CCCCC3)C=CC3C(=O)N(c4ccccc4)C(=O)C32)cc1 (stereo not given) | 1.4 | 0.929 | 1.11 | 0.194 (inactive) | 0.802 | 1.24 | 0.478 | 1.11 | 0.794 | 0.874 |
| [N-]=[N+]=NCc1ccccc1C[C@]1(C(=O)N2CCCCC2)COC(c2ccc(OCCCO)cc2)=N1 | 0.314 | 0.0279 | 0.552 | 0.0234 (inactive) | 0.786 | 1.02 | 1.1 | 0.636 | 0.221 | -0.297 |
| C=CCN1C(=O)[C@@]2(O[C@@H](CCO)[C@H]([Si](C)(C)c3ccc(OC)cc3)[C@H]2C)c2cc(N3CCCCC3=O)ccc21 | 0.774 | -0.0333 | 0.0918 | -2.02 (inactive) | 0.839 | 0.399 | 0.169 | 0.547 | 0.342 | 0.488 |
| CCOC(=O)C[C@H]1[C@H](OC(=O)c2ccc(-c3ccccc3)cc2)[C@@H](NC(=O)C2CCCCC2)c2cc(OCCCO)ccc2N1C(=O)Cc1ccc(OC)cc1 | -0.186 | 0.0229 | 0.0338 | -0.772 (inactive) | 0.135 | 0.178 | 0.273 | 0.217 | 0.0901 | 0.647 |
| COc1ccc(CCNC(=O)[C@@H]2c3ccccc3C(=O)N(Cc3cc(F)cc(C(F)(F)F)c3)[C@H]2c2ccc(CO)cc2)cc1 | 0.181 | 1.89 | 0.877 | -0.267 (inactive) | 0.12 | 0.765 | 0.321 | 1.1 | 0.157 | 1.08 |
| CC(C)(C)OC(=O)CC[C@@]1(C(=O)N2CCOCC2)N=C(c2ccc(OCCCO)cc2)O[C@@H]1c1ccccc1CN=[N+]=[N-] | 1.23 | 0.956 | 1.15 | 0.178 (inactive) | 1.28 | 0.818 | 0.234 | 0.488 | -0.0447 | 1.01 |
| Cc1ccc(N2C(=O)c3ccccc3[C@@H](C(=O)NCCN3CCOCC3)[C@@H]2c2ccc(CO)cc2)nc1 | 1.25 | 0.0086 | 0.685 | 0.17 (inactive) | -0.329 | -1.09 | -0.914 | -0.799 | -0.459 | -0.382 |
| CCOC(=O)C[C@H]1[C@H](OC(=O)c2ccc(-c3ccccc3)cc2)[C@@H](NC(=O)c2ccc(-c3ccccc3)cc2)c2cc(OCCCO)ccc2N1C(=O)c1ccccc1 | 0.518 | 0.685 | 0.365 | 0.594 (inactive) | 0.79 | 0.477 | 0.101 | 0.719 | 0.69 | -0.12 |
| CN1C(=O)C2C=CC(C(O)c3cccs3)N(N(c3ccccc3)c3ccccc3)C2C1=O (stereo not given) | 0.82 | 0.0508 | 0.66 | 2.04 (inactive) | 0.347 | 0.347 | -0.665 | 0.602 | -0.351 | 1.27 |
